# Screening data: PubChem, several laboratories
# Sampled rows, rich in hits. Any-hit rate of the full collection: about 4.8%.
# SKKanGAS inh = inhibitors of SKKanGAS S. pyogenes growth in kanamycin (SK-promoter or general growth effect); BacTiter-Glo, 6 h; inhibition, % at 7.5 µM; 300,000 compounds, 1.3% hits; AID 1662;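 active = mean replicate score, as percent of positive control median, at least 50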;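 note: strain carries kanamycin resistance gene driven by streptokinase promoter and grows in 40 µg/ml kanamycin; loss of luminescence reflects streptokinase promoter inhibition or plain growth inhibition; 0% = median of DMSO wells and 100% = positive control at its reference dose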
# TIM10 inh = growth inhibitors of TIM10 yeast strain. S. cerevisiae TIM10 strain growth, BacTiter-Glo luminescence, 24 h. inhibition, % at 10 µM. 330,000 compounds, 1.4% hits. AID 463195;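 active = inhibition of 40% or more at the single tested concentration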;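 note: wild-type TIM10 isogenic control strain grown at permissive 25 °C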
# tim10-1 inh = inhibits growth of tim10-1 mutant yeast; S. cerevisiae tim10-1 ts strain growth, BacTiter-Glo, 24 h; inhibition, % at 20 µM; 330,000 compounds, 2.2% hits; AID 463190;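 active = inhibition of at least 40%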;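 note: mutant grown at 25 °C; 0% = DMSO wells with yeast and 100% = wells holding no yeast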
# NALP1 yeast inh = inhibitors of NALP1 inflammasome in yeast; inhibition, % at 10 µM; 280,000 compounds, 0.61% hits; S. cerevisiae NALP1/ASC/caspase-1 growth, X-gal OD620, 72 h; in the data active = inhibition mostly above about 24%, no sharp cut-off; inactive = mostly below about 32%
# PfHsp90 set2 = growth inhibition of yeast expressing Plasmodium Hsp90; inhibition, % at 9.4 µM; S. cerevisiae expressing PfHsp90, BacTiter-Glo ATP, 48 h; yeast lacking PDR1 and PDR3 efflux regulators; AID 504621; 310,000 compounds, 0.32% hits;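 active = every replicate shows inhibition above about 80%, whatever the replicate mean, limit read from the data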;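 note: 0% = DMSO neutral controls and 100% = 20 µM radicicol positive controls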
# tim23-1 inh = tim23-1 yeast growth inhibition | S. cerevisiae tim23-1 growth, BacTiter-Glo luminescence, 24 h | inhibition, % at 20 µM | 330,000 compounds, 1.3% hits | AID 463212;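 active = growth inhibition of the mutant yeast at or above 50%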;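 note: temperature-sensitive mutant grown at 25 °C; plate controls were DMSO-treated mutant yeast for no effect and medium wells lacking yeast for full effect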
# tim10 confirm = TIM10 yeast growth inhibition, confirmed. shares compounds with TIM10 inh. S. cerevisiae tim10 strain growth, BacTiter-Glo luminescence, 24 h. inhibition, % at 10 µM. 4,600 compounds, 63% hits. AID 463215;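 active = inhibition of yeast growth at or above a set limit in either of two replicates at 10 µM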;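 note: this counterscreen used the strain with wild-type TIM10; 0% = yeast with DMSO and 100% = medium wells lacking yeast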
# The depositor's hits bear a star; . = no result given.
SMILES,SKKanGAS inh,TIM10 inh,tim10-1 inh,NALP1 yeast inh,PfHsp90 set2,tim23-1 inh,tim10 confirm
CCCC(=O)N1CCCC(C(=O)c2cccc(OC(C)C)c2)C1 (stereo unspecified),3,.,.,.,15,.,.
CCOC(=O)c1[nH]ncc1CN1CCCC(C(=O)c2ccc(OC)c(OC)c2)C1 (stereo unspecified),-7,-1,9,-2,-22,14,.
CC1(C)Cc2c(C#N)c(N3CCN(C(=O)c4ccco4)CC3)nc(Cc3ccccc3)c2CO1,33,42*,28,-2,-7,18,5
COc1ccc(-c2n[nH]c(=S)n2C2CCCCC2)cc1,-5,43*,27,-7,5,24,32*
CO[C@@]1(NC(=O)C2SC(=C(C(N)=O)C(=O)O)S2)C(=O)N2C(C(=O)O)=C(CSc3nnnn3C)CS[C@@H]21 (stereo partly specified),.,-4,-11,.,-9,-10,.
CC(/C=C1\SC(=S)N(NS(=O)(=O)c2ccc(C)cc2)C1=O)=C\c1ccccc1,78*,48*,28,.,-46,29,25
Cc1ccc(-c2cc3cccc[n+]3cc2-c2ccc(C)cc2)cc1,-4,51*,39,4,1,38,53*
Cn1c(Cl)c(C(=O)Nc2ccccc2)c2ccccc21,.,51*,-7,0,-5,46,57*
CN(c1ccccc1)S(=O)(=O)c1ccc(NC(=O)c2ccco2)cc1,2,28,33,5,0,44,.
Cc1nnc(NC(=O)c2cccc(F)c2)s1,3,6,2,-13,8,6,.
CC(C)(C)n1nnnc1C(c1ccncc1)N(Cc1ccccc1)Cc1ccco1 (stereo unspecified),26,42*,31,16,0,34,-4
Cc1ccc(O)c(-c2cc(-c3ccccc3[N+](=O)[O-])[nH]n2)c1,2,42*,28,22,0,47,4
O=C(NC(=S)Nc1ccc(S(=O)(=O)NC2CCCCC2)cc1)c1cccs1,31,41*,31,10,-61,36,38*
N#C/C(=N\Nc1cc(Cl)cc(Cl)c1)c1nnc2n1CCCCC2,-2,41*,35,21,.,13,28
Cc1ccc2oc(=O)c3cc(C(=O)NCCCN4CCc5ccccc5C4)sc3c2c1,15,55*,33,37,5,39,28
CSc1nc(NCc2ccco2)c2ccccc2n1,3,40*,38,-5,-8,16,22
Cn1c2c(c(=O)n(C)c1=O)CN(CC1CCCO1)CN2 (stereo unspecified),-2,2,-6,26,.,10,.
Cn1ccsc1=NC(=O)c1ccc(Cl)c([N+](=O)[O-])c1,-2,-7,-1,30,10,-1,.
CC12CCC(C(=O)NCCCN3CCOCC3)(OC1=O)C2(C)C (stereo unspecified),4,-1,4,-17,-40,3,.
N#Cc1nc(-c2ccco2)oc1NCCc1ccccc1,20,65*,17,3,15,-16,57*
CCc1cc(C(=O)N2CCN(c3ncccn3)CC2)sc1C,-5,10,25,.,41,22,.
CCCCN1C=C(C(=O)c2ccccc2)C(=O)CC1,.,.,.,.,-6,.,.
O=[N+]([O-])c1cccc(CN2CCC(Cc3ccccc3)CC2)c1,12,-10,2,17,-18,2,.
CN1CCN(c2ccc(S(=O)(=O)N3CCCCC3)cc2N)CC1,.,7,3,.,.,10,.
O=C(/C=C/c1cc(Br)ccc1O)c1ccco1,-14,66*,-130,.,101*,-86,80*
SMILES,SKKanGAS inh,TIM10 inh,tim10-1 inh,NALP1 yeast inh,PfHsp90 set2,tim23-1 inh,tim10 confirm
C/C(CCC(C)C)=N\Nc1ccc(S(N)(=O)=O)cc1[N+](=O)[O-],13,75*,15,2,18,34,26
CCN(CC)CCOC(=O)c1cccc(Br)c1,-3,1,-1,21,0,5,.
CCCc1nn(C)c(C(=O)Nc2ccc(C)c(C)c2)c1Cl,-1,-10,0,28,-12,3,.
Cc1ccc(S(=O)(=O)Cc2cc(F)c([N+](=O)[O-])cc2[N+](=O)[O-])cc1,6,89*,29,47*,73,-8,68*
Cc1noc(C)c1COc1ccc(C(=O)OCC(=O)N2CC3(C)CC2CC(C)(C)C3)cc1 (stereo unspecified),.,44*,37,-2,6,35,31*
COc1ccc(-c2cc(-c3ccc(OC)cc3)[nH]n2)cc1,12,31,19,9,0,44,.
O=C(c1n[nH]c(=O)c2ccccc12)N1CCN(C2c3ccccc3-c3ccccc32)CC1,0,18,13,-1,67,-28,.
COc1ccc2nc(NC(=O)c3ccccc3C(=O)O)sc2c1,-1,-24,5,18,2,10,.
COc1cc(Cl)ccc1OCc1cc(C(=O)N2CCN(c3ccccn3)CC2)no1,4,55*,17,11,-36,43,68*
COc1ccc(OCCCc2c(C)n[nH]c2C)cc1,37,10,5,19,26,6,.
COc1ccc(S(=O)(=O)N2CCOCC2)cc1NC(=O)COC(=O)c1ccc([N+](=O)[O-])s1,.,6,7,.,19,11,.
O=c1c2ccccc2nc(-c2ccccc2)n1Cc1ccc(Cl)cc1,24,25,32,-1,.,33,.
Cc1nc2ccccc2c(=O)n1/N=C/c1ccccc1Cl,-7,15,33,20,-11,39,.
Cc1ccc(C)c(N2CCN(C(=O)C3CCN(S(=O)(=O)c4cccc5nsnc45)CC3)CC2)c1,7,40*,36,6,-10,-1,32*
CCN(CC)C(=O)N1CCN(S(=O)(=O)c2c(C)cc(C)cc2C)CC1,-1,40*,28,8,11,38,24
COc1ccc(N(CC(=O)N/N=C/c2cc(OC)ccc2OC)S(=O)(=O)c2ccccc2)cc1,18,55*,7,-2,-27,11,17
CC(C)C(NC(=O)C1CCCCC1)C(=O)Nc1ccc2c(c1)OCCO2 (stereo unspecified),7,2,12,-14,3,23,.
CCOc1ccccc1NC(=O)CSc1nnc(CNC(=O)c2cccs2)o1,2,-5,6,2,-15,-5,.
CCc1nc(-c2ccc(OC)c(OC)c2)cc2cc(OC)c(OC)cc12,3,20,17,.,-16,30,.
Nn1cnc2scc(-c3cccs3)c2c1=O,6,-2,-10,6,5,3,.
O=C(c1ccco1)N(Cc1ccccc1)c1cccc([N+](=O)[O-])c1,2,44*,32,1,12,-11,31
COC(=O)c1cc(NC(=O)c2cccc(F)c2)cc(C(=O)OC)c1,-8,48*,2,15,10,33,31*
